This is an account of results in PubChem BioAssay (NCI).

SMILES strings stand for the structures. The panel holds about 83,000 compounds, 20% with a hit somewhere; the sample as a whole holds those more often.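 Percent growth is the endpoint: 0 to 100 indicates growth inhibition (40 means 60% inhibition), 0 means no net growth, and negative values indicate cell death.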 Calls of active or inactive are those of the source. The calls were made as follows: active = growth percent below 10; inactive = the rest.

The test system of the assay is SN12C renal. Put plainly: NCI-60 one-dose screen, 48 h (100 = growth as untreated, 0 = no growth, -100 = all killed). The conditions noted are these: 10 µM unless noted.
On to `Cc1ccc(NC(=O)c2ccc(CN3CCN(C)CC3)cc2)cc1Oc1ccc(-c2[nH]nc3ncnc(N)c23)cc1`, for which the growth was 96.4% (inactive).

For the compound `CCCn1cnc2c(c1=N)C(c1ccc(Cl)cc1)c1sc3c(C)cccc3c1O2` (stereo unspecified), the growth was 17.9% (inactive).

On to `C=C(C=O)[C@@H]1CC[C@]2(C)[C@H](CC=C3[C@H]4[C@@H](C)[C@H](C)CC[C@]4(C(=O)OC)CC[C@]32C)[C@@]1(C)CCC#N`, for which the growth is 12.9% (inactive).

Consider `NC(N)=Nc1ccc(Oc2cccc(NC(N)=Nc3ccc(I)cc3F)c2)cn1`, for which the growth was 39.4% (inactive).

`Cc1occc1-c1nc2s/c(=C/c3ccc(-c4cc(C(F)(F)F)ccc4Cl)o3)c(=O)n2n1`: the growth was 98.4% (inactive).

Consider `C[C@H]1c2[nH]c3ccccc3c2C[C@H]2C(=O)N(CCCCCCC(=O)NO)CC(=O)N21`, for which the growth is 88.5% (inactive).

In the case of `COc1ccc(-c2cc(-c3ccc(Cl)cc3)c(C#N)c(=O)n2Cc2ccc(C(=O)O)cc2)cc1`, the growth is 103% (inactive).

Turning to `O=C1[C@H]2Cc3c([nH]c4ccccc34)[C@@H](c3ccc(Cl)cc3)N2C(=O)CN1C1CCN(Cc2ccccc2)CC1`, the growth is 45.9% (inactive).

For the compound `COc1cc(-c2nn(C(C)(C)C)cc2-c2ccnc(NCCCNS(=O)(=O)c3ccc(C)cc3)n2)ccc1Cl`, the growth is 60.8% (inactive).

`CCCCNNC(=O)c1ccc(-c2cccc(F)c2F)cc1`: the growth was 56.3% (inactive).

Take `CC1(C)CC[C@]2(C(=O)N3CCOCC3)CC[C@]3(C)C(=CC[C@@H]4[C@@]5(C)C/C(=C/c6ccccn6)C(=O)C(C)(C)[C@@H]5CC[C@]43C)[C@@H]2C1`: the growth is 67.7% (inactive).

`CC1(C)CC[C@]23CC[C@]4(C)[C@H](CC[C@@H]5[C@@]6(C)CCCN(CO)C(C)(C)[C@@H]6CC[C@]54C)[C@H]2[C@H]1OC3`: the growth was 89.6% (inactive).

Take `O=C1[C@H]2Cc3c([nH]c4ccccc34)[C@@H](c3ccc(Br)cc3)N2C(=O)CN1C1CCN(CC2CCCCC2)CC1`: the growth is -96.9% (active).

For `COc1ccc([C@H]2c3[nH]c4ccccc4c3C[C@H]3C(=O)N(C4CCN(Cc5c(Cl)cccc5Cl)CC4)CC(=O)N23)c(OC)c1`, the growth was 91% (inactive).

Regarding `NS(=O)(=O)c1ccc(Nc2nc(Nc3ccccc3)nc3nnc(SCC(=O)NC4CCCCC4)n23)cc1`, the growth was 100% (inactive).

On to `O=C(NNc1nc2cc(F)ccc2n2c(CN3CCC(O)C3)ccc12)c1cnccn1` (stereo unspecified), for which the growth was 24.3% (inactive).

As to `CCN(CC)c1cn(-c2ccc(S(N)(=O)=O)cc2)nn1`, the growth was 105% (inactive).

`O=[N+]([O-])c1cc(/C=N/Nc2nc(N/N=C/c3ccc(Cl)c([N+](=O)[O-])c3)nc(N3CCCCC3)n2)ccc1Cl`: the growth is 72.3% (inactive).

Turning to `CC(=O)Nc1cccc(Nc2nc(N[C@@H](C)c3ccccc3)c3ccccc3n2)c1`, the growth is 33.4% (inactive).

For `COc1ccc(COc2ccc(/C=C3\C(=O)Nc4ccccc43)cc2OC)cc1`, the growth was 99.6% (inactive).

Turning to `CCNC(=O)Oc1ccc(/C(=C(/C)c2ccccc2)c2ccc(OCCN3CCCCCC3)cc2)cc1`, the growth is 26.4% (inactive).

As to `COc1cc(/C=N/NC(=O)c2cn(C3CC3)c3c(OC)c(N4CC5CCCNC5C4)c(F)cc3c2=O)ccc1O` (stereo unspecified), the growth is 23.8% (inactive).

In the case of `CC(C)c1ccc(NCc2cn(-c3ccc(C(=O)O)cc3)nc2-c2cc(C(F)(F)F)cc(C(F)(F)F)c2)cc1`, the growth was 85.9% (inactive).

For `C[C@@H]1C[C@H]2C(=O)O[C@@H](C)C(NC(=O)[C@H](Cc3cc(F)cc(F)c3)NC(=O)Nc3ccc(Cl)cc3F)C(=O)N3CCC[C@H]3C(=O)N3CCCC[C@H]3C(=O)N[C@@H](CO)C(=O)N2C1` (stereo partly specified), the growth is 21.5% (inactive).

As for `CC(=O)O[C@@H]1C(=O)N(c2cnccn2)[C@H]1c1ccccc1[N+](=O)[O-]`, the growth was 16.5% (inactive).

Regarding `C=C1CC[C@@H]2[C@]3(C)COC(c4ccccc4)O[C@@H]3CC[C@@]2(C)[C@@H]1C/C=C1/C(=O)OC[C@H]1O` (stereo partly specified), the growth is 79.9% (inactive).

Regarding `Nc1cc(F)ccc1NC(=O)c1ccc(NC(=O)C/C=C/c2cccnc2)cc1`, the growth is 29.5% (inactive).

For the compound `CCc1nn2c(C)cc(C)nc2c1Cc1ccc(/C=C/CN2CCN(CCOCCOCCN3CCN(C/C=C/c4ccc(Cc5c(CC)nn6c(C)cc(C)nc56)cc4)CC3)CC2)cc1`, the growth is 31.4% (inactive).

Consider `COc1ccc(NC(=O)CSc2nnc(-c3ccc4nc(-c5ccccc5)[nH]c4c3)o2)cc1`, for which the growth was 96% (inactive).

With `COc1ccc(N2C(=O)c3cc(Cl)ccc3NC2SCc2ccccc2)cc1` (stereo unspecified), the growth is 91.5% (inactive).

Take `O=C(CSc1nc2ccccc2c(=O)n1-c1ccccc1)Nc1ccc(-c2nc3ccc([N+](=O)[O-])cc3[nH]2)cc1`: the growth is 72.4% (inactive).

As to `O=C(NCCn1ccnc1)c1ccc(-c2nc3ccc4[nH]ncc4c3c3c2CCCC3)cc1`, the growth is 81.6% (inactive).

Regarding `CCCC(=O)NC(c1cccnc1)c1cc(C(C)(C)C)c2cccnc2c1O` (stereo unspecified), the growth is 29.5% (inactive).

As to `NC(N)=Nc1ccc(Oc2cccc(Nc3ccc(Cl)cc3)c2)cn1`, the growth is 12.3% (inactive).

As for `O=C(CN1CCN(c2cc(=O)[nH]c3ccc(F)cc23)CC1)Nc1ccc(Cl)cc1`, the growth was 60.8% (inactive).

Regarding `C=C(C=O)[C@@H]1CC[C@]2(C)[C@H](C(=O)C=C3[C@H]4C[C@](C)(C(=O)OC)CC[C@]4(C)CC[C@]32C)[C@@]1(C)CCC#N`, the growth was 12.8% (inactive).
